# Test results from the OligoGym collection.
# Target: MIER1
# Test: pooled miR-30 sensor sort-seq; sequence = guide strand
# Settings: shRNA
# Also: reference of the scale not given here.
row,Sequence,sensor-assay potency score (higher = more potent)
1,TTGTGATGGATCATCATTGGAA,-0.466
2,TATAATCTTCATCTTCTTCAGA,-0.137
3,TTATCTTCTGGTAAGTACTCAG,-0.171
4,TTCTTCTTTCCAAATCGTGTTT,-0.957
5,TACTGTTTGATGCAGTTGGGGG,-0.856
6,ATCATCAAAATCATGAACCAGC,-0.377
7,TTCGTCTAGAAGACGATCCATG,-1.5
8,TATAATCACTTTATCTTCTGGT,0.758
9,TAGTCGAACAGTACTACCATAA,-1.32
10,TTAATATTTCACCTGGTCCATT,-1.02
11,AATTTCTACACTCTTCCTCTGT,0.0886
12,TTAATCTTCTCAATGCTTCTTC,0.934

# Target: MIOX
# Test: as above
# Settings: shRNA
row,Sequence,sensor-assay potency score (higher = more potent)
1,TGTGCTGTATCGAGGATCCTGG,-0.757
2,TTCTTGTAGGAGAAGCCCCCAA,-0.777
3,TTGTAGGTGGTGAAGACACGGT,-0.626
4,TTGGTGTAGAGGTCGAACTTGT,-0.568
5,TACATCCCGAGCTCTGTGCTGT,-0.811
6,TTGTTAAACTTCATCACCTGGT,-0.0605
7,TCGAACTTGTTGAACTCCCGCA,-0.101
8,TGCATGAGCTTGTAGGTGGTGA,-0.613
9,TCTGGGTCCACATCAGGTCGGT,-0.363
10,TCCATGACTGTCATTTTCTTGT,-1.1
11,TTGGGGAAATCTACGTCCGGGT,-0.845
12,TTTTCTTGTAGGAGAAGCCCCC,-0.0971

# Target: MIP
# Test: as above
# Settings: shRNA
row,Sequence,sensor-assay potency score (higher = more potent)
1,TTCCTCGGACAGCAGGTGGGGT,-1.18
2,TCAGAAATACTCTTGAGCCGGG,0.442
3,TGAGGACAGACAGTCTCTCAGA,-1.25
4,TAGGTTTCCTCGGACAGCAGGT,-0.243
5,TTCAGTTCAACAGGTTCCCCTG,-0.987
6,TAACGCTATACAGCACAGCGGC,-1.18
7,TTGTCCATTGGAGACATCGGGT,-0.903
8,TGAGTGCTAGGTTTCCTCGGAC,-0.712
9,TTGAGTGCTAGGTTTCCTCGGA,-0.0163
10,TGTCCATTGGAGACATCGGGTT,-1.24
11,TCTCTCAGAAATACTCTTGAGC,-0.614
12,TCGTATGTGGCAAAGATGCAGA,-0.993

# Target: MIS12
# Test: as above
# Settings: shRNA
row,Sequence,sensor-assay potency score (higher = more potent)
1,TCTCCTTACATTTATCTTCAGG,-1.19
2,TTTATCTTCAGGAAGCAAGATG,-0.586
3,TTCAGTCTTGTACTTCTCCTGT,0.0481
4,TATGATTCTACTTTTTGACAGG,-0.668
